# Most compounds without a hit are left out; they make up all but 15% or so of the library.
# Pf growth 48h – inhibits P. falciparum growth in the first generation, 48 h; P. falciparum luciferase growth in erythrocytes, 48 h; Potency, µM (series often up to 28.7 µM), for inactives: top-dose activity change, negative = inhibition, hits mostly inhibitors; 5.9% of 310,000 active; AID 504832; also: potency is read from the fitted curve at half-maximal effect; % is scaled to controls: 0 for no effect and ±100 for the full control effect
#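 Growth was read as firefly luciferase luminescence after a 48 h, 37 C, 5% CO2 exposure of compounds to reporter-bearing P. falciparum cultures (0.1% parasitemia, 2% hematocrit final) in Albumax-supplemented RPMI 1640.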
# HCV inh – blocks hepatitis C virus | AID 651820 | 3.4% of 340,000 active | Huh7.5.1 HCVcc-Cre infection, luciferase reporter, 44 h | Potency, µM (top dose mostly 41.8 µM), without a hit: at the top dose activity change, negative = inhibition, usual class: inhibitors; also: potency is read from the fitted curve at half-maximal effect; % is scaled to controls: 0 for no effect and ±100 for the full control effect
#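 Antiviral activity was scored by luciferase reporter output from cells infected with HCVcc-Cre (~0.5 moi) in presence of compound, 44 h infection period, cells seeded 1,000/well 4 h prior.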
# SARS PLpro yeast-1 – inhibitors of SARS-CoV papain-like protease in yeast; S. cerevisiae expressing SARS-CoV PLpro, growth rescue; Potency, µM (doses to about 32.9 µM), inactives show at the highest dose activity, positive = growth rescue, most hits filed as activators; 0.19% of 330,000 active; calls by dose curve; also: potency is read from the fitted curve at half-maximal effect; 0% is about no effect; nearly all actives have a fitted effect of over 55% in size
# Pf growth 96h – P. falciparum growth inhibition at 96 hour, primary screen for plastid delayed-death inhibitors. 6.9% of 320,000 active. Potency, µM (highest dose often 28.7 µM), for inactives: at the highest dose activity change, negative = inhibition, hits mostly inhibitors. P. falciparum luciferase reporter growth, 96 h; also: potency is read from the fitted curve at half-maximal effect; % is scaled to controls: 0 for no effect and ±100 for the full control effect
#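 Cell-based qHTS: luciferase-tagged P. falciparum in erythrocytes (2% hematocrit, 0.05% parasitemia final) incubated with compounds for 96 hours, 37 C, 5% CO2; luciferase detection reagent then added and luminescence measured.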
# Sm TGR inh – S. mansoni TGR enzyme inhibition; Q962Y6; purified TGR, DTNB reduction, TNB absorbance 405 nm; Potency, µM (doses to about 114 µM), for inactives: at the highest dose activity change, negative = inhibition, usual class: inhibitors; 3% of 360,000 active; AID 485364; also: potency is read from the fitted curve at half-maximal effect; % is scaled to controls: 0 for no effect and ±100 for the full control effect; nearly all actives have a fitted effect of over 60% in size
#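 TGR 20 nM + NADPH 100 uM (dispensed conc.), cpd preinc 15 min RT; start with NADPH (500 uM addition) then DTNB (15 mM addition). Kinetic TNB absorbance, 405 nm filter. Four-parameter Hill fit across titration.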
# HCMV antiviral – inhibitors of human cytomegalovirus; HFF cells, HCMV-luciferase reporter, 72 h; hits give low values; activity change, negative = inhibition, % at 57.5 µM; 4.5% of 410,000 active; AID 1259415; in the data active = activity change below about -60%; inconclusive = no clear call, values can overlap the other calls; inactive = above about -39%; also: % is scaled to controls: 0 for no effect and ±100 for the full control effect
#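 Screen run at 2 compound doses on HFFs infected with reporter HCMV, MOI 1 PFU/cell. Luciferase activity from cell lysates at 72 h post infection gave inhibition relative to buffer-only and Salinomycin wells.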
# SARS PLpro yeast-2 – Rescues yeast growth by inhibiting SARS-CoV PLpro; shares compounds with SARS PLpro yeast-1; yeast expressing SARS-CoV PLpro, growth phenotype rescue; calls only; AID 652038; 19% of 1,000 active; call rule not given here
# Active calls of the source: *; i = inactive; u = inconclusive; x = no result given; + = active, no number; [ ] = remark or other dose. Unless noted, calls follow the shape of the dose curve; as a rule, active = well fitted curve in the direction sought with a large enough effect; inconclusive = small, poorly fitted or top-dose-only effect, or another doubt; inactive = no such curve, though single readings can be large; an effect the other way counts as inactive or inconclusive.
SMILES,Pf growth 48h,HCV inh,SARS PLpro yeast-1,Pf growth 96h,Sm TGR inh,HCMV antiviral,SARS PLpro yeast-2
CCOC(=O)CC(NC(=O)c1ccco1)c1ccc(OC)cc1 (configuration not stated),-11%,-10%,u,273%,9%,-15,i
CC1CC1C(=O)N(C)CC(=O)Nc1ccc(Cl)c(C(F)(F)F)c1 (configuration not stated),-4%,-14%,u,u,-2%,-9,i
O=C(c1ccc(NC(=S)NCc2ccco2)cc1)N1CCCCC1,-22%,23%,u,25%,u,-36,i
CCCCN(C(=O)CSc1n[nH]c(-c2ccc(C)cc2)n1)c1c(N)n(CCCC)c(=O)[nH]c1=O,u,-17%,x,u,-4%,u,x
COc1cc(NC(=O)c2cc3cc4ccc(OC)c(Cl)c4nc3s2)cc(OC)c1,x,x,x,x,3%,-6,x
COc1ccc(N2CCN(C3CCCN(C(=O)CN4CCCC4=O)C3)CC2)cc1 (configuration not stated),-2%,11%,6%,u,-11%,8,x
COc1cccc(-n2nnc3c(=O)n(CC(=O)OCc4ccccc4)cnc32)c1,13%,9%,u,0.17µM*,4%,29,i
O=C(Nc1nc2ccc(F)cc2s1)c1cccc(S(=O)(=O)N2CCc3ccccc32)c1,-2%,u,3.2µM*,u,u,-13,i
CCN(CC)c1ccc(/C=N/NC(=O)CCC(=O)NCc2ccccc2)c(O)c1,13µM*,u,4µM*,u,-2%,-16,i
Cc1ccccc1C(=O)Nc1cccc(C(=O)N/N=C/c2cc(Cl)cc([N+](=O)[O-])c2O)c1,60%,5%,7.9µM*,21%,-6%,-22,u
COCCNC(=S)N(C)[C@H]1C[C@H]2c3cc(-c4ccccc4)ccc3CCN2C(=O)[C@H]1[C@H](C)O,x,x,x,x,x,-8,x
COc1ccc(/C=N/NC(=O)CN(CCc2ccccc2)S(=O)(=O)c2ccc(NC(C)=O)cc2)cc1OC,u,-15%,3.5µM*,9.3µM*,-5%,33,i
O=C(N/N=C/c1cc(Cl)ccc1O)C(=O)Nc1ccccc1OC(F)(F)C(F)F,u,u,2µM*,0%,0%,-88*,i
COC(=O)C[C@H]1c2cc(C(F)(F)F)ccc2S(=O)(=O)N1Cc1ccccc1OC,x,-16%,x,x,x,-12,x
CCN(CC)c1ccc(/C=N/NC(=O)c2c(Cl)cnn2C)c(O)c1,u,3.5µM*,u,u,-25%,-101*,i
Nc1ccccc1C(=O)NCc1ccco1,2%,7%,-3%,-70%,u,1,x
CCC(=O)N1CCC(C)(C(=O)NCc2ccc(F)cc2)C1 (configuration not stated),x,x,x,x,x,-19,x
COc1ccc(-c2cscc2N)cc1,x,x,x,x,x,-3,x
COC(=O)C[C@H]1C=C[C@H](NC(=O)Nc2ccccc2F)[C@@H](CO)O1,x,x,x,x,x,-4,x
O=C(CN1CCN(C(=O)CN2C(=O)NC3(CCCC3)C2=O)CC1)Nc1cccc(F)c1,-7%,1%,4%,17%,0%,-1,x
O=C(CCCCC(=O)NNC(=O)COc1ccccc1)NNC(=O)COc1ccccc1,16%,-1%,-6%,-5%,-28%,124,x
COc1ccc(S(=O)(=O)N(CCc2ccccc2)CC(=O)O)cc1Cl,16%,-16%,u,x,0%,-16,i

# Compound activity as filed in PubChem.
